# Laboratory results reported in PubChem BioAssay (NCATS).
# Records with an inconclusive call do not appear. Entries that show only a call come without a potency. Active and inactive are the calls of the source. Calls follow the shape of the full dose curve.
# How the values were obtained:
# [1] = Cytotoxicity counterscreen for inhibitors of SARS-CoV-2 cell entry (AID 1645845); also: nearly all actives have a fitted effect of over 50% in size
# Procedure, shortened: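 Expi293F/hACE2 cells seeded overnight; cpd pin-transferred in DMSO, 1 h preincubation, + media, 48 h 37 C 5% CO2; ATPLite 1step luminescence; normalized to cells and no cells.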
# [2] = Primary qHTS to identify inhibitors of SARS-CoV-2 cell entry (AID 1645846); also: nearly all actives have a fitted effect of over 45% in size
# Procedure, shortened: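 HEK293 cells stably expressing human ACE2, pre-treated 1 h with compound, then infected with MLV particles pseudotyped with Wuhan-Hu-1 spike (C-terminal 19-aa truncation). Luciferase luminescence after 48 h at 37 °C, normalised to spike PP and bald PP.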
# [3] = activity change, negative = inhibition: at 57.1 µM (top of the series) unless noted
Compound,Potency [1],"Potency [2, 3]","activity change, negative = inhibition [2, 3]","activity change, negative = inhibition ([2]; SARS-CoV-2 pseudovirus cell entry assay, luminescence, at 57.1 µM (top of the series))","activity change, negative = inhibition ([2]; SARS-CoV-2 pseudovirus cell entry assay, luminescence, at 114 µM (top of the series))"
C=CCc1ccc(O)c(OC)c1,inactive,inactive,,,
CC(=O)O[C@@H]1CC2C3CCc4cc(OC(=O)c5ccccc5)ccc4C3CCC2(C)[C@H]1OC(C)=O (some centres not stated),inactive,,4.28%,,
CCCCC[C@H](O)/C=C/[C@@H]1[C@H]2C/C(=C/CCCC(=O)O)O[C@H]2C[C@H]1O,inactive,,-21%,,
CC(N=C(NC#N)Nc1ccncc1)C(C)(C)C (configuration not stated),inactive,,-37.8%,,
C[C@]12CC[C@@H]3c4ccc(OC(=O)N(CCCl)CCCl)cc4CC[C@H]3[C@@H]1CC[C@@H]2OP(=O)(O)O,inactive,inactive,,,
CCCCC(O)/C=C(C)/C=C/C=C/C(=O)N1CCCC1=O (configuration not stated),inactive,,-3.29%,,
CCN1CCN(C(=O)N[C@@H](C(=O)N[C@@H]2C(=O)N3[C@@H]2SC(C)(C)[C@H]3C(=O)O)c2ccccc2)C(=O)C1=O,inactive,inactive,,,
Cc1cc2cc3c(C)cc(=O)oc3c(C)c2o1,inactive,inactive,,,
CCC1=C(C)CN(C(=O)NCCc2ccc(S(=O)(=O)NC(=O)NC3CCC(C)CC3)cc2)C1=O (configuration not stated),inactive,inactive,,,
O=c1cc[nH]c(=O)[nH]1,inactive,,-14.8%,,
CC(=O)Nc1ccc(C(=O)O)cc1,inactive,inactive,,,
CCC[C@@H]1C[C@@H](C(=O)N[C@@H]([C@H]2O[C@H](SC)[C@H](O)[C@@H](O)[C@H]2O)[C@@H](C)O)N(C)C1,inactive,inactive,,,
CN1[C@@H]2CC(OC(=O)[C@H](CO)c3ccccc3)C[C@H]1[C@@H]1O[C@@H]12 (some centres not stated),inactive,inactive,,,
CCCCCCCCCCCCCCCCO,inactive,,-7.94%,,
COCCCN1CCC(NC(=O)c2cc(Cl)c(N)c3c2OCC3)CC1,inactive,inactive,-5.91%,,
O=C(O)c1cccnc1,inactive,inactive,-20.2% [at 114 µM],,
C[C@]12C=CC(=O)C=C1CC[C@@H]1[C@@H]2C(=O)C[C@@]2(C)[C@H]1CC[C@]2(O)C(=O)CO,inactive,inactive,-11.4%,,
CC1(C)O[C@@H]2C[C@H]3[C@@H]4C[C@H](F)C5=CC(=O)C=C[C@]5(C)[C@@]4(F)[C@@H](O)C[C@]3(C)[C@]2(C(=O)CO)O1,inactive,inactive,-12.3%,,

Compound,Potency [1],"Potency [2, 3]","activity change, negative = inhibition [2, 3]","activity change, negative = inhibition ([2]; SARS-CoV-2 pseudovirus cell entry assay, luminescence, at 57.1 µM (top of the series))","activity change, negative = inhibition ([2]; SARS-CoV-2 pseudovirus cell entry assay, luminescence, at 114 µM (top of the series))"
CNNCc1ccc(C(=O)NC(C)C)cc1,inactive,inactive,3.71%,,
COC(=O)[C@@H]1[C@H]2C[C@H]3c4[nH]c5ccccc5c4CCN3C[C@@H]2CC[C@@H]1O,inactive,inactive,-32.5%,,
COc1ccc2cccc(CCNC(C)=O)c2c1,inactive,inactive,-31%,,
O=C(O)c1cc(=O)[nH]c(=O)[nH]1,inactive,inactive,-5.5%,,
NC(=O)c1cnccn1,inactive,inactive,-28%,,
CNC(=O)c1c(I)c(NC(C)=O)c(I)c(C(=O)O)c1I,inactive,inactive,,,
O=C(O)CSCC(=O)NC1CCSC1=O (configuration not stated),inactive,inactive,-0.451%,,
Cc1ncc([N+](=O)[O-])n1CC(C)O (configuration not stated),inactive,,,-6.83%,-38.4%
CC(=O)CC(c1ccccc1)c1c(O)c2ccccc2oc1=O (configuration not stated),inactive,inactive,0.432%,,
CCC1(C)CC(=O)NC1=O (configuration not stated),inactive,inactive,-9.22% [at 114 µM],,
CCCc1nn(C)c2c(=O)[nH]c(-c3cc(S(=O)(=O)N4CCN(C)CC4)ccc3OCC)nc12,inactive,inactive,-6.94%,,
CO[C@@H]1[C@@H](OC(N)=O)[C@@H](O)[C@H](Oc2ccc3c(O)c(NC(=O)c4ccc(O)c(CC=C(C)C)c4)c(=O)oc3c2C)OC1(C)C,inactive,inactive,0.81%,,
CN1C(C(=O)Nc2ccccn2)=C(O)c2ccccc2S1(=O)=O,inactive,inactive,-89.8%,,
O=C(NC(Cc1cc(=O)[nH]c2ccccc12)C(=O)O)c1ccc(Cl)cc1 (configuration not stated),inactive,inactive,1.86%,,
O=c1[nH]cnc2[nH]ncc12,inactive,inactive,-11.8% [at 114 µM],,
CNC[C@H](O)c1cccc(O)c1,inactive,inactive,1.11%,,
C[C@]12C=CC(=O)C=C1CC[C@@H]1[C@@H]2[C@@H](O)C[C@@]2(C)[C@H]1CC[C@]2(O)C(=O)CO,inactive,inactive,-3.66%,,
O=C(O)c1cc(=O)c2c(OCC(O)COc3cccc4oc(C(=O)O)cc(=O)c34)cccc2o1,inactive,inactive,,,
